High-throughput results (PubChem)
In the library only some 1.5% were active in any assay of this set; here they are far more common.
GLD-1 RNA inh: GLD-1-TGE RNA interaction inhibition (C. elegans); purified GLD-1 + fluorescein TGE RNA, fluorescence polarization; 320,000 compounds, 0.44% hits; Q17339; inhibition, % at 5.96 µM;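 active = percent inhibition above a per-plate cutoff, the plate mean of test compounds plus 3 SD, cut at about 30% in these data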
MEX-5 binding: C. elegans MEX-5 TCR-2 RNA binding activity; MEX-5/FITC-TCR2 RNA binding, fluorescence polarization; hits give low values; Q9XUB2; activity score (negative = inhibition of binding), % at 10 µM; 300,000 compounds, 0.38% hits;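 active = inhibition past about -25% in most replicates, and total fluorescence under double the plate's negative control median, limit read from the data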
Target sequence (Q9XUB2 whole entry, looked up): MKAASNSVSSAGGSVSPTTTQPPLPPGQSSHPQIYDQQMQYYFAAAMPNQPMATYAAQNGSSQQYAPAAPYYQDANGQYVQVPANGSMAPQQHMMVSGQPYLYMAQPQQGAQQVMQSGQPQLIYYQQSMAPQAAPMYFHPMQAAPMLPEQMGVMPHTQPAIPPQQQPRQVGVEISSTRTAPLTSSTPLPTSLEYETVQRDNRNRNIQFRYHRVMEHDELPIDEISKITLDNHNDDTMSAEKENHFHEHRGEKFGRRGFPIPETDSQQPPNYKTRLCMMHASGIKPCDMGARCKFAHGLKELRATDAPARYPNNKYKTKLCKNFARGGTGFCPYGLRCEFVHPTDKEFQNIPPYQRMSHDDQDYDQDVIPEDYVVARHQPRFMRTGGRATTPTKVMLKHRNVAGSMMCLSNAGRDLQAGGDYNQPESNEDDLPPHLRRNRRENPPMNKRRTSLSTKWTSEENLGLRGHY
MCL1-BIM inh: disrupts human MCL1 binding to BIM-BH3 peptide. Q07820. 320,000 compounds, 0.68% hits. GST-MCL1 / FITC-Bim-BH3 fluorescence polarization. inhibition, % at 10.9 µM;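 active = inhibition above the mean inhibition of all tested compounds plus 3 SD, set per campaign, cut at about 40% in these data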;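 note: higher means more loss of mP so more displacement of Bim peptide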
IDE cell activ: activators of human insulin-degrading enzyme in cells. 340,000 compounds, 0.073% hits. AID 493087. P14735. activation, % at 5.96 µM. HEK cells, FAbeta-B cleavage, fluorescence polarization; 0% vehicle, 100% cell-free pure enzyme wells;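 active = activation above the mean of all tested compounds plus 3 SD, set per screening campaign, cut at about 17% in these data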
BCLXL inh: inhibitors of human Bcl-xL; Q07817; 320,000 compounds, 0.7% hits; GST-Bcl-xL / FITC-Bim BH3 peptide fluorescence polarization; inhibition, % at 10.9 µM;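 active = inhibition above the mean of all tested compounds plus 3 SD, cutoff set per campaign, cut at about 30% in these data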;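 note: inhibitors lower millipolarization by displacing the labeled peptide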
IDE inh: inhibits human insulin-degrading enzyme in HEK cells | P14735 | 320,000 compounds, 0.41% hits | inhibition, % at 5.59 µM | FAbetaB cleavage, fluorescence polarization;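 active = percent inhibition above the average of all tested compounds plus 3 SD, set per screening campaign, cut at about 16% in these data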;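 note: IDE supplied by intact live HEK cells; FP after avidin binding of uncleaved biotin substrate so inhibition keeps polarization high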
Large screens that a line does not name were inactive.

CC(=O)c1cccc(NCC(=O)N2CCN(S(=O)(=O)c3ccccc3)CC2)c1	none (no result: MEX-5 binding)
OCCCc1nc2n(n1)C(c1cccs1)C=C(c1ccc(Br)cc1)N2 (stereo not given)	GLD-1 RNA inh 163.2, MEX-5 binding -68.3, MCL1-BIM inh active, BCLXL inh 188.8, IDE inh 135.3 (no result: IDE cell activ)
COC(=O)CNc1c(-c2ccccn2)nc2ccc(Br)cn12	GLD-1 RNA inh 50.3, MCL1-BIM inh 55.1, BCLXL inh 46.7 (no result: MEX-5 binding)
COC(=O)Nc1ccc(S(=O)(=O)N2CCC(C(=O)NC3CCCCC3)CC2)cc1	none
COc1ccc(CC(=O)N/N=C/c2cccnc2)cc1OC	none
CC(Sc1nc(N2CCOCC2)c2c(c1C#N)CC(C)(C)OC2)C(=O)O (stereo not given)	BCLXL inh 31.3
CCCCC1=CC2=C(c3ccco3)C(=O)C(C)(OC(=O)c3ccc(OC)cc3)C(=O)C2=CN1Cc1ccccc1 (stereo not given)	GLD-1 RNA inh 44.4, BCLXL inh 37.0
CCN(CC)c1ccc(-c2nnc(SCC(=O)Nc3ccccc3C#N)n2-c2ccccc2)cc1	none
Cc1cccc(-n2c(C)cc(C=C3C(=O)c4ccccc4C3=O)c2C)c1	MEX-5 binding -31.0
O=C(c1cc(=O)[nH]c2ccccc12)N(Cc1nnc(-c2ccccc2Cl)o1)C1CC1	none
COc1cc(/C=C2\C(=N)N3N=CSC3=NC2=O)cc(Br)c1OC(=O)c1ccco1	none
CCOC(=O)c1sc(-c2ccc(C(F)(F)F)cc2)nc1O	BCLXL inh 36.4
COc1ccc(C(=O)Nc2c(C(C)(C)C)nn(C)c2C(C)(C)C)cc1	none
CCOc1ccc(C=Nc2cccc3ncccc23)cc1	none
C=CCNC(=O)c1cccc2c1C(=O)c1ccc(N3CCCC3)cc1S2(=O)=O	GLD-1 RNA inh 43.2 (no result: MEX-5 binding, MCL1-BIM inh, BCLXL inh)
CC(NCc1ccc(S(N)(=O)=O)cc1)C(=O)Nc1cccc(Cl)c1 (stereo not given)	none
C=CCSc1nnc(N2C(=O)C(O)=C(C(=O)c3ccco3)C2c2ccccc2F)s1 (stereo not given)	MEX-5 binding -35.3
O=C(/C=C/c1ccccc1)Nc1cccc(C(=O)NCCCCc2ccccc2)c1	none (no result: GLD-1 RNA inh, MEX-5 binding, MCL1-BIM inh, BCLXL inh, IDE inh)
COc1cccc(OCC(=O)NNC(=O)c2ccc3ccccc3c2)c1	none
Cc1ccc(S(=O)(=O)N2CCCN(C)c3nc4ccccc4nc32)cc1	BCLXL inh 38 (no result: MEX-5 binding)
Cc1cc(C)nc(NS(=O)(=O)c2ccc(NC(=O)c3cc4c(=O)n5cccc(C)c5nc4n3C)cc2)n1	BCLXL inh 30.2
N#C/C(=C(/O)c1cc2ccccc2o1)c1nc2ccccc2s1	MEX-5 binding -32.6
COc1ccc2nc(SCC(=O)Nc3nonc3C)[nH]c2c1	MEX-5 binding -32.0
CCN1/C(=C2/SC(=S)N(NC(C)=O)C2=O)Sc2ccc(OC)cc21	MEX-5 binding -46.3
N#Cc1cc2ccccc2nc1SCC(=O)Nc1ccc(S(=O)(=O)N2CCCC2)cc1	GLD-1 RNA inh 45
C#CCOCCOCCOCCNc1nc(N2CCN(C(=O)CCCCCCCCCCNC(=O)[C@H](CCCCN)n3cc(C[C@@H](C)CC)nn3)CC2)nc(N2CCN(C(=O)CCCCCCCCCCNC(=O)[C@@H]([C@H](C)O)n3cc(C)nn3)CC2)n1	IDE cell activ 33.7 (no result: MEX-5 binding)
CCN(CC(=O)Nc1ccc(NC(C)=O)cc1)C(=O)c1cc(CN2C(=O)c3ccccc3C2=O)ccc1OC	IDE cell activ 18
O=C1C2CCCN2C(c2ccccc2)N1c1ccc(F)cc1 (stereo not given)	none
COc1cccc2c1-c1c(O)cccc1C2=O	BCLXL inh 43.2
Cc1ccc(C2C(C(=O)c3ccco3)=C(O)C(=O)N2c2nnc(C)s2)cc1 (stereo not given)	GLD-1 RNA inh 33.8, BCLXL inh 30.6
CC(OC(=O)c1ccc(Cl)nc1)C(=O)NC1(C#N)CCCCC1 (stereo not given)	IDE cell activ 18
Oc1ccc(NC(=S)N=Nc2c(O)[nH]c3ccccc23)cc1	MEX-5 binding -25.9
COc1ccc(/C(C#N)=C/c2ccccn2)cc1	none
Cc1ccccc1C(=O)N1CC(=O)Nc2ccc(F)cc2C1c1ccc(F)cc1 (stereo not given)	BCLXL inh 86.1
COc1cc(CNC2CCCC2)cc(OC)c1OC	IDE cell activ 18.1
COc1ccc(-n2nc(C(=O)NCC(=O)N(C)Cc3ccccc3)c3ccccc3c2=O)cc1OC	none
COc1cccc(N2CCN(c3nc(-c4ccccc4C)cc(=O)[nH]3)CC2)c1	none (no result: GLD-1 RNA inh, MCL1-BIM inh, BCLXL inh, IDE inh)
COC(=O)c1ccc(/C=N/NC(=O)CC(=O)NCc2cccnc2)cc1	none (no result: IDE cell activ)
CCCn1c(N/N=C(C)\C=C\c2ccccc2)nc2c1c(=O)[nH]c(=O)n2C	none (no result: IDE cell activ)
O=C(c1ccc(Cl)c(S(=O)(=O)N2CCCCC2)c1)N1CCN(Cc2ccccc2)CC1	none
